Data on two sequences can be found in publication PMC7862700, “An all-to-all approach to the identification of sequence-specific readers for epigenetic DNA modifications on cytosine”.

What all share (test): DAPPL (digital affinity profiling via proximity ligation, sequencing); 10 mM Tris-HCl pH 7.5, 50 mM NaCl, 1 mM DTT, 4% glycerol, room temperature, 30 min; GST-TFs on glutathione beads, 16-mer random dsDNA library, 0.1% formaldehyde crosslink after washing; high values mean tight binding
Common to all, as to settings: protein: recombinant; tags: N-terminal GST; dsDNA, one strand shown

Experiment [1] addresses T1, FLI1 (Homo sapiens, UniProt Q01543 1-452).
T1 sequence: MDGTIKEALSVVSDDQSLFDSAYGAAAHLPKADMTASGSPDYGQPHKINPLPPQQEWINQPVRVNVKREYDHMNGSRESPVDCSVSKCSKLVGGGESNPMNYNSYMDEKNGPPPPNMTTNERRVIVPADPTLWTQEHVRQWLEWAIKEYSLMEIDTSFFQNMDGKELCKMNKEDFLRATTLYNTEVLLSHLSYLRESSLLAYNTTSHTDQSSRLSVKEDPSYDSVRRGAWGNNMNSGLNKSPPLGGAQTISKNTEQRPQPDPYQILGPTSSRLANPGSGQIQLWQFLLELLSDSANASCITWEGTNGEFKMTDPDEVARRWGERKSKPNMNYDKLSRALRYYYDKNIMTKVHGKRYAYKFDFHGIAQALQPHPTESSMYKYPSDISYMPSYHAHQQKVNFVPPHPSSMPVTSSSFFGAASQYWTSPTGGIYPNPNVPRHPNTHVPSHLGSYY
In a few lines: (§1)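 Binding signal is given per hexamer as its read frequency for a factor divided by its frequency in the tag-only sample. GST-fused human transcription factors were expressed in yeast, captured on glutathione beads, barcoded with DNA and pooled with that sample, then incubated with 200 nmole of a 16-mer random double-stranded DNA library in Tris/NaCl/DTT/glycerol buffer for 30 min at room temperature. The pools were then washed, crosslinked, proximity-ligated, amplified by PCR and sequenced on an Illumina NextSeq500.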

Experiment [2] addresses T2, ELK1 (Homo sapiens, UniProt P19419 1-428).
T2 sequence: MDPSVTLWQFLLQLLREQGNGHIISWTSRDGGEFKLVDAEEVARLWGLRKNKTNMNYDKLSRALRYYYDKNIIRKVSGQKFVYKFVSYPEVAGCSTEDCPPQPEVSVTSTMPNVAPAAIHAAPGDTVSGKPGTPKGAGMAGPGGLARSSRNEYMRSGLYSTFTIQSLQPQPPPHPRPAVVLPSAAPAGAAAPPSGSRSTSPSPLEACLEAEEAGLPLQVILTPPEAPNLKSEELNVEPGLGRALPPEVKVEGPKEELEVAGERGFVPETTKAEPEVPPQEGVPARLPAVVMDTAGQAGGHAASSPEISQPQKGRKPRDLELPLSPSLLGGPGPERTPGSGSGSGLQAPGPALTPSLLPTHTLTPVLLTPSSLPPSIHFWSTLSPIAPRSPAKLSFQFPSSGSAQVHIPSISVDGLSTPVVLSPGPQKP
In a few lines:
as §1

The target of experiment [3] is T3, GABPA (Homo sapiens, UniProt Q06546 1-454).
T3 sequence: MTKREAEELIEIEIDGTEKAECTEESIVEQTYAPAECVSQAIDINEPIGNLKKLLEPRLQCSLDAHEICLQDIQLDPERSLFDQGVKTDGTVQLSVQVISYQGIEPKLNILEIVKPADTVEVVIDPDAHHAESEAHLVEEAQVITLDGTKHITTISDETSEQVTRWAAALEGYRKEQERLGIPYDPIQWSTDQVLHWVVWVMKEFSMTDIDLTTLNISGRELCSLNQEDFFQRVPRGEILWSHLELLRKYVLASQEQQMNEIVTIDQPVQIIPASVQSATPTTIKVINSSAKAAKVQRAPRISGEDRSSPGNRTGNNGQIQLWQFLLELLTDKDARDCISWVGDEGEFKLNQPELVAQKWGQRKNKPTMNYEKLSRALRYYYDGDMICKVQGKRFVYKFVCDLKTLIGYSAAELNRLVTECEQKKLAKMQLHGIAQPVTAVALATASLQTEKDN
In a few lines:
as §1

In experiment [4] the target is T4, ERG (Homo sapiens, UniProt P11308 1-479).
T4 sequence: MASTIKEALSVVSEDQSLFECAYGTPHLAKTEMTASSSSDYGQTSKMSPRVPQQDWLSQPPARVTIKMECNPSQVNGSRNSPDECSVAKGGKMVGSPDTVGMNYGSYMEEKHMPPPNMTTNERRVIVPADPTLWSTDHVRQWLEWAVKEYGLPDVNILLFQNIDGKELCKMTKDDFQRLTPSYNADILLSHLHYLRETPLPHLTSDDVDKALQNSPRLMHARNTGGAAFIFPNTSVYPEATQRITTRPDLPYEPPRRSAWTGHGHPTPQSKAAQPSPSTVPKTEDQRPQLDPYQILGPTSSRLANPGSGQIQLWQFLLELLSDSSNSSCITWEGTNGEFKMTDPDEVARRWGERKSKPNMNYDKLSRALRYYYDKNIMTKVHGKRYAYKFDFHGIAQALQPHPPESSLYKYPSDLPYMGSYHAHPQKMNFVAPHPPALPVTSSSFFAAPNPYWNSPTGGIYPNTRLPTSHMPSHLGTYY
The method in brief: as §1

The target in experiment [5] is ELF1 (Homo sapiens, UniProt P32519 1-619). The method in brief:
as §1

The target of experiment [6] is T5, EHF (Homo sapiens, UniProt Q9NZC4 1-300).
T5 sequence: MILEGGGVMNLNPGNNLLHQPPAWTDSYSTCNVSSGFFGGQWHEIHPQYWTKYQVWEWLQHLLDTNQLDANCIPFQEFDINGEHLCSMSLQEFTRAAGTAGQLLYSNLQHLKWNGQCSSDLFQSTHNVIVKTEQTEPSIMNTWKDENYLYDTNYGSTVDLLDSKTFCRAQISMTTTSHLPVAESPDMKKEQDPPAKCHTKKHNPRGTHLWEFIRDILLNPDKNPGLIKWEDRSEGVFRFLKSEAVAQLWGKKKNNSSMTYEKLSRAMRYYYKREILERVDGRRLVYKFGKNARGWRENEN
The method in brief:
as §1

The target in experiment [7] is SPI1 (Homo sapiens, UniProt P17947 1-270). In a few lines: as §1
Experiment [8] addresses T6, FEV (Homo sapiens, UniProt Q99581 1-238).
T6 sequence: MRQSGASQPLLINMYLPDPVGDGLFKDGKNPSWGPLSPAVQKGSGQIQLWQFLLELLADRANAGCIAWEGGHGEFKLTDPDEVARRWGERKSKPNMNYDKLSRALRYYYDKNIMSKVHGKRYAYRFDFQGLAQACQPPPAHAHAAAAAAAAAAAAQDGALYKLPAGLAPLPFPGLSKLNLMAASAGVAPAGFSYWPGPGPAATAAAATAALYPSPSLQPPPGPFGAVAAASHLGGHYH
In a few lines:
as §1

Experiment [9] addresses ETV5 (Homo sapiens, UniProt P41161 1-510). The method in brief:
as §1

Experiment [10] concerns the target T7, SPIC (Homo sapiens, UniProt Q8N5J4 1-248).
T7 sequence: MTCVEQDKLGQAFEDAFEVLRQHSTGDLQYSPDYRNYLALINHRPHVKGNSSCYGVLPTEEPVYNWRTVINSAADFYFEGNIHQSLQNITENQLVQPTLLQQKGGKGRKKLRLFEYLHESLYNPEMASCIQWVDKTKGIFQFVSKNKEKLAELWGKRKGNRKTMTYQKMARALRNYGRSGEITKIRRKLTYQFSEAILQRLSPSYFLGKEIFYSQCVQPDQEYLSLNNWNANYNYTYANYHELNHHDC
The method in brief:
as §1

The target in experiment [11] is ELF4 (Homo sapiens, UniProt Q99607 1-663). The method in brief: as §1
In experiment [12] the target is T8, ELK4 (Homo sapiens, UniProt P28324-2 1-405).
T8 sequence: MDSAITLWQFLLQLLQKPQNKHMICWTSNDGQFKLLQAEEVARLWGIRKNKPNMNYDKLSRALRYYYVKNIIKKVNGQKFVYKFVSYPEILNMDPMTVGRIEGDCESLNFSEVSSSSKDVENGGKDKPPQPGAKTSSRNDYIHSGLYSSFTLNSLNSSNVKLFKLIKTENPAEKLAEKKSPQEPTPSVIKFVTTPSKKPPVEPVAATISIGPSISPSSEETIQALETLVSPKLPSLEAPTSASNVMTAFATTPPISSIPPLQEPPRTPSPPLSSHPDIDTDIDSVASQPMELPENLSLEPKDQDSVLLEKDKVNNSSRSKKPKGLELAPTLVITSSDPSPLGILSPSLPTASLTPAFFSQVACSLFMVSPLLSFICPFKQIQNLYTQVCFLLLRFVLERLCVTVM
The method in brief: as §1

Experiment [13] deals with T9, ETV2 (Homo sapiens, UniProt O00321 1-342).
T9 sequence: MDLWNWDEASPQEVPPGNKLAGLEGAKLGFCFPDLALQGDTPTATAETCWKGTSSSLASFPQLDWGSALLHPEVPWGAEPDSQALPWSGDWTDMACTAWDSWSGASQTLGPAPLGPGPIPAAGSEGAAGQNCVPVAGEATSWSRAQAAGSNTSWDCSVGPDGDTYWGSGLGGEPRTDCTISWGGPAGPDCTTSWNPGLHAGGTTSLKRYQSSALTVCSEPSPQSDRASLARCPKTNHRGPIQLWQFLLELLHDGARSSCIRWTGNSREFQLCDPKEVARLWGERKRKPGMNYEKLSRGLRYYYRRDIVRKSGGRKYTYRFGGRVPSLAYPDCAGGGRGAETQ
In a few lines:
as §1

In experiment [14] the target is ETV1 (Homo sapiens, UniProt P50549 1-477). The method in brief: as §1
Experiment [15] addresses SPIB (Homo sapiens, UniProt Q01892 1-262). The method in brief: as §1
In experiment [16] the target is T10, ELK3 (Homo sapiens, UniProt P41970 1-407).
T10 sequence: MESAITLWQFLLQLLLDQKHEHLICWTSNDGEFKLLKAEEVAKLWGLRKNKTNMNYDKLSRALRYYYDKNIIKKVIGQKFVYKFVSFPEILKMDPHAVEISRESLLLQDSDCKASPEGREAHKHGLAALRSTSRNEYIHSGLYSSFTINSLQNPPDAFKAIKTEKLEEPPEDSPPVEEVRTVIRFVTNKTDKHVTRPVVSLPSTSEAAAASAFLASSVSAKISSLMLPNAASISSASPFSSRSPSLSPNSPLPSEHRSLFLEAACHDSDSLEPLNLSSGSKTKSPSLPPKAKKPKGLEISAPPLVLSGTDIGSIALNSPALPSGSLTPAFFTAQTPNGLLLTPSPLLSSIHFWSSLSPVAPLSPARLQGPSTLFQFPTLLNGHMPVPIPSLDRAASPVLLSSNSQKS
In a few lines: as §1

Chain of ETV5 (P41161 whole entry): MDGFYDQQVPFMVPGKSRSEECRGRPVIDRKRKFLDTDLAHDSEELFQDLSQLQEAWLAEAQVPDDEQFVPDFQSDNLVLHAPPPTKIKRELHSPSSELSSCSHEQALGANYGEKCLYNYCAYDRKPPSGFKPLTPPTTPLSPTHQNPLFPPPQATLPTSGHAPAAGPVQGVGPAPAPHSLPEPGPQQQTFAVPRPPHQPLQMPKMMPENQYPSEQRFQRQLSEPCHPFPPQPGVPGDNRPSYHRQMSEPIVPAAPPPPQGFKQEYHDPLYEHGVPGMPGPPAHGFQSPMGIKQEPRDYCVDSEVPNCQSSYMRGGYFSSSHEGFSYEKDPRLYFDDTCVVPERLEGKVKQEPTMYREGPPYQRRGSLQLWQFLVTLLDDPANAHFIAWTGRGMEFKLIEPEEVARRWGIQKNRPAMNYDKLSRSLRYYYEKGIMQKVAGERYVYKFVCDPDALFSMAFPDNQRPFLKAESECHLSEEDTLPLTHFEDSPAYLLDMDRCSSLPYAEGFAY
Chain of ELF1 (P32519 whole entry): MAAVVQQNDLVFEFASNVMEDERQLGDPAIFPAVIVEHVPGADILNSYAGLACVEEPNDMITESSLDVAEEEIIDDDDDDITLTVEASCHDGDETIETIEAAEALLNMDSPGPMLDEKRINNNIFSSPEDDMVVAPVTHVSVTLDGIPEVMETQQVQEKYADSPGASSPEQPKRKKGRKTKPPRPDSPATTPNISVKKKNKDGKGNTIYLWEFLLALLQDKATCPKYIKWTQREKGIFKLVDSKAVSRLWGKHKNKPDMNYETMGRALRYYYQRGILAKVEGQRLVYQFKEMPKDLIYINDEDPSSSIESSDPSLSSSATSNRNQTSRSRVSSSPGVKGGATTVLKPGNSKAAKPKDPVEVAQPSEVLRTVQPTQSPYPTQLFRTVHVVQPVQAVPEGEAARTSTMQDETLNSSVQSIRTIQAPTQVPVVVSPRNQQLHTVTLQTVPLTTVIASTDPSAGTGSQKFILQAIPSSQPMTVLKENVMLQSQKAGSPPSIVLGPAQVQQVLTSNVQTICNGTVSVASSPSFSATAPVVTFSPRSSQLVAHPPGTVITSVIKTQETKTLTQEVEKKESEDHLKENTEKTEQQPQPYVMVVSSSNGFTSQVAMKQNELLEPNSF
Chain of ELF4 (Q99607 whole entry): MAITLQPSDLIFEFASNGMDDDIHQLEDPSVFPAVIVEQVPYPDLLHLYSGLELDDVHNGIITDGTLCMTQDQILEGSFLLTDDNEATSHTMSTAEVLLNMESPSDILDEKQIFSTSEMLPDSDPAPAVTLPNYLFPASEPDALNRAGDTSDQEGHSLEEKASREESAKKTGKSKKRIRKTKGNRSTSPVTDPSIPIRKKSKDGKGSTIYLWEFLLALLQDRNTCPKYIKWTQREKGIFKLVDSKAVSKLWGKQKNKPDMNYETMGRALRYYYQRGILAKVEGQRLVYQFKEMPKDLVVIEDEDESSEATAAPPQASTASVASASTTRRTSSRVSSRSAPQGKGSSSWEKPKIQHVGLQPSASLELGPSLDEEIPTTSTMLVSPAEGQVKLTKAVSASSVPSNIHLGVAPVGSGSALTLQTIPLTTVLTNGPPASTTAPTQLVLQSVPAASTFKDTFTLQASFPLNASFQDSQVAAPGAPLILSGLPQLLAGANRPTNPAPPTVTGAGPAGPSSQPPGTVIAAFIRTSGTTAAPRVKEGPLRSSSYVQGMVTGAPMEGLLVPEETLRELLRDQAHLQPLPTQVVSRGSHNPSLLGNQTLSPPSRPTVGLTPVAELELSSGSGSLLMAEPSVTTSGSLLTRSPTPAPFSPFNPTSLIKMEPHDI
Chain of ETV1 (P50549 whole entry): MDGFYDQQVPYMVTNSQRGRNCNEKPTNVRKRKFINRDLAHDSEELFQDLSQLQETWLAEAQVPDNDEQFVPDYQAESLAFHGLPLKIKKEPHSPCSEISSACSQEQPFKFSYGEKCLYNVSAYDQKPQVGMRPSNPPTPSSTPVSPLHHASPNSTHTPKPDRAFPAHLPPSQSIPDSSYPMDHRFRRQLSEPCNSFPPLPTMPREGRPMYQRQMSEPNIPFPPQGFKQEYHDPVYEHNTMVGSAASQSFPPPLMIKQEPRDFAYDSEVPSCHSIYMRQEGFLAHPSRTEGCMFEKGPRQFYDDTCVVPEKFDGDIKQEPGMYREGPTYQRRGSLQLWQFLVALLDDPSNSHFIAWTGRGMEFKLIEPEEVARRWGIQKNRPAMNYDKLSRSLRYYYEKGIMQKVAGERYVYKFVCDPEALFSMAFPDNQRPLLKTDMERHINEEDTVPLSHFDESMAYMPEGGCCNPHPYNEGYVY
Chain of SPIB (Q01892 whole entry): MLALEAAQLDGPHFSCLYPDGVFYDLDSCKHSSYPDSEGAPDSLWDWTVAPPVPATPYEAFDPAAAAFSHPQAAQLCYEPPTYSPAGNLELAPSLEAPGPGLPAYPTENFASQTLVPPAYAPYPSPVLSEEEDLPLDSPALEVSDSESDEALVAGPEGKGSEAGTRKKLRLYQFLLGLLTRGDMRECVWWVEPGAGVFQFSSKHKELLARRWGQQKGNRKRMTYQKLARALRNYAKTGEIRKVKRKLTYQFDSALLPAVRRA

On to CAACGC, for which the binding signal in experiment [1] was 1.04 fold enrichment (6-mer frequency, TF over GST control); in experiment [2], 1.11 fold enrichment (6-mer frequency, TF over GST control); in experiment [3] it was 1.12 fold enrichment (6-mer frequency, TF over GST control); in experiment [4] it was 1.04 fold enrichment (6-mer frequency, TF over GST control); in experiment [5], 1.11 fold enrichment (6-mer frequency, TF over GST control); in experiment [6] it was 1.01 fold enrichment (6-mer frequency, TF over GST control). Moreover, the binding signal was 1.1 fold enrichment (6-mer frequency, TF over GST control) in [7]; 1.06 fold enrichment (6-mer frequency, TF over GST control) in experiment [8]; 1.01 fold enrichment (6-mer frequency, TF over GST control) in [9]; 1.1 fold enrichment (6-mer frequency, TF over GST control) in experiment [10]; 1.11 fold enrichment (6-mer frequency, TF over GST control) in experiment [11]; 1.03 fold enrichment (6-mer frequency, TF over GST control) in experiment [12]. Besides, the binding signal in experiment [13] was 1.1 fold enrichment (6-mer frequency, TF over GST control); in experiment [14] it was 1.05 fold enrichment (6-mer frequency, TF over GST control).

As for TGGCCC, the binding signal in experiment [1] is 1.02 fold enrichment (6-mer frequency, TF over GST control); in experiment [2], 1.13 fold enrichment (6-mer frequency, TF over GST control); in [3] it was 1.24 fold enrichment (6-mer frequency, TF over GST control); in experiment [4], 1.13 fold enrichment (6-mer frequency, TF over GST control); in [5], 1.05 fold enrichment (6-mer frequency, TF over GST control); in experiment [6], 1.02 fold enrichment (6-mer frequency, TF over GST control). Besides, the binding signal in experiment [7] was 1.17 fold enrichment (6-mer frequency, TF over GST control); in [15], 1.12 fold enrichment (6-mer frequency, TF over GST control); in experiment [16], 1.16 fold enrichment (6-mer frequency, TF over GST control); in [8], 1.09 fold enrichment (6-mer frequency, TF over GST control); in experiment [9], 1.12 fold enrichment (6-mer frequency, TF over GST control); in [10] it was 1.18 fold enrichment (6-mer frequency, TF over GST control). For the same sequence, the binding signal in experiment [11] is 1.14 fold enrichment (6-mer frequency, TF over GST control); in experiment [12], 1.19 fold enrichment (6-mer frequency, TF over GST control); in [13] it was 1.18 fold enrichment (6-mer frequency, TF over GST control); in experiment [14] it was 1.15 fold enrichment (6-mer frequency, TF over GST control).
